# Data taken from PubChem BioAssay (Tox21).
# Results filed as inconclusive are left out. A call without a number means that no potency is given here. Values without a mark were called inactive. The source made the active and inactive calls. Unless noted, calls follow the shape of the dose curve; as a rule, active = well fitted curve in the direction sought with a large enough effect in the repeat runs; inconclusive = weak or mixed curves; inactive = no such curve, though single readings can be large; an effect the other way counts as inactive or inconclusive.
# How the values were obtained:
# [1] = qHTS assay to identify small molecule antagonists of the thyroid receptor (TR) signaling pathway - cell viability counter screen (AID 743064); also: nearly all actives have a fitted effect of over 50% in size
# Outline: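 Same-well viability check: GH3.TRE-Luc cells stimulated with 1 nM T3 alongside test compound for 23.5 h, followed by CellTiter-Fluor fluorescence.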
# [2] = qHTS assay to identify small molecule antagonists of the thyroid receptor (TR) signaling pathway (AID 743065); also: nearly all actives have a fitted effect of over 55% in size
# Outline: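 Antagonism measured as loss of luciferase signal in GH3 cells stably carrying a TRE-luciferase reporter, co-treated with compound and T3 (1 nM final) for 23.5 h at 37 C. Viability was read in the same well by CellTiter-Fluor.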
# [3] = test system: thyroid hormone receptor (rat, GH3 cells); experiment: qHTS assay to identify small molecule agonists of the thyroid receptor (TR) signaling pathway (AID 743066; calls by dose curve)
# [4] = target: Estrogen receptor (Homo sapiens) (UniProt P03372); experiment: qHTS assay to identify small molecule antagonists of the estrogen receptor alpha (ER-alpha) signaling pathway (AID 743069; active = well fitted curve in the direction sought with a large enough effect in the signal ratio in the repeat runs, not every such curve was filed as active; the % refers to the signal ratio)
# Outline: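 Fluorescence intensity from a beta-lactamase FRET substrate served as the read-out. Cells: HEK293 with stably integrated ER-alpha-UAS-bla reporter. Agonist 17beta-estradiol was co-added with compounds; incubation 18 hr at 37C, substrate 2 hr at room temperature.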
# [5] = qHTS assay to identify small molecule antagonists of the estrogen receptor alpha (ER-alpha) signaling pathway - cell viability counter screen (AID 743074; calls by dose curve; also: nearly all actives have a fitted effect of over 45% in size)
# [6] = target: Estrogen receptor (Homo sapiens) (UniProt P03372); experiment: qHTS assay to identify small molecule agonists of the estrogen receptor alpha (ER-alpha) signaling pathway (AID 743075; calls by dose curve)
# [7] = target: Estrogen receptor (Homo sapiens) (UniProt P03372); experiment: qHTS assay to identify small molecule agonists of the estrogen receptor alpha (ER-alpha) signaling pathway using the BG1 cell line (AID 743079); conditions: BG1Luc4E2 cells, ERE-luciferase agonist, 22 h; activation: at 70.3 µM (top of the series); also: nearly all actives have a fitted effect of over 20% in size; also: potency is read from the fitted curve at half-maximal effect
# [8] = qHTS assay to identify small molecule antagonists of the estrogen receptor alpha (ER-alpha) signaling pathway using the BG1 cell line (AID 743080; calls by dose curve;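 also: BG1 cells stimulated with 17beta-estradiol alongside compound; nearly all actives have a fitted effect of over 25% in size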)
# Outline: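 Readout is ONE-Glo luminescence, taken 30 min at room temperature after reagent addition, preceded by a CellTiter-Fluor viability read; BG1-Luc-4E2 cells had received compound and 17beta-estradiol for 21.5 h at 37 C.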
# Aromatase (Homo sapiens) = Aromatase (Homo sapiens) (UniProt P11511); experiment: qHTS assay to identify aromatase inhibitors (AID 743083); also: nearly all actives have a fitted effect of over 55% in size
# [9] = qHTS assay to identify aromatase inhibitors - cell viability counter screen (AID 743084);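 also: cells stimulated with testosterone during compound exposure; nearly all actives have a fitted effect of over 55% in size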
# [10] = qHTS assay to identify small molecule that activate the aryl hydrocarbon receptor (AhR) signaling pathway - cell viability counter screen (AID 743086);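 also: HepG2 liver cells carrying the AhR DRE luciferase reporter; nearly all actives have a fitted effect of over 45% in size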
# Outline: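 Cytotoxicity counter screen: CellTiter-Fluor signal (30 min, 37 C) in 4000 HepG2 cells/well carrying the DRE-luciferase reporter, following 24 h compound exposure at 37 C.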
# [11] = target: Peroxisome proliferator-activated receptor gamma (Homo sapiens) (UniProt P37231); experiment: qHTS assay to identify small molecule agonists of the peroxisome proliferator-activated receptor gamma (PPARg) signaling pathway (AID 743094; active = well fitted activation curve with a large enough effect in the signal ratio in the repeat runs, not every such curve was filed as active; the % refers to the signal ratio)
# Outline: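 Cells from the PPARg UAS-bla HEK293H line are plated and incubated 5 h at 37C. Compounds in DMSO are pinned in and left 17 h at 37C. LiveBLAzer B/G substrate is then added for 1 h at room temperature before fluorescence is measured.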
# [12] = qHTS assay to identify small molecule phospholipidosis (PLD) inducers (AID 1259344; active = well fitted curve in the direction sought with a large enough effect; an effect the other way counts as inactive or inconclusive)
# Outline: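 Accumulated phospholipid, stained red by LipidTOX during 24 h compound treatment of HepG2 cells at 37 C, is quantified from images as pit number and intensity, normalised per cell using Hoechst-stained nuclei.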
# [13] = target: Aryl hydrocarbon receptor (Homo sapiens) (UniProt P35869); experiment: qHTS assay to identify small molecule that activate the aryl hydrocarbon receptor (AhR) signaling pathway (AID 743085); also: nearly all actives have a fitted effect of over 15% in size; also: potency is read from the fitted curve at half-maximal effect;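 as to activation: HG2L7.5c1 human HepG2 liver cells with stably integrated DRE-driven firefly reporter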
# Outline: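 Reporter assay in engineered HepG2 line HG2L7.5c1, whose plasmid carries twenty dioxin responsive elements upstream of firefly luciferase. Treatment lasted 24 h at 37C; ONE-Glo luminescence gauged induction.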
# [14] = qHTS assay to identify small molecule antagonists of the estrogen receptor alpha (ER-alpha) signaling pathway using the BG1 cell line - cell viability counter screen (AID 743081);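 also: compound given together with 17beta-estradiol as the ER stimulus; nearly all actives have a fitted effect of over 45% in size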
# Sequence of Aromatase (Homo sapiens) (P11511 whole entry, looked up): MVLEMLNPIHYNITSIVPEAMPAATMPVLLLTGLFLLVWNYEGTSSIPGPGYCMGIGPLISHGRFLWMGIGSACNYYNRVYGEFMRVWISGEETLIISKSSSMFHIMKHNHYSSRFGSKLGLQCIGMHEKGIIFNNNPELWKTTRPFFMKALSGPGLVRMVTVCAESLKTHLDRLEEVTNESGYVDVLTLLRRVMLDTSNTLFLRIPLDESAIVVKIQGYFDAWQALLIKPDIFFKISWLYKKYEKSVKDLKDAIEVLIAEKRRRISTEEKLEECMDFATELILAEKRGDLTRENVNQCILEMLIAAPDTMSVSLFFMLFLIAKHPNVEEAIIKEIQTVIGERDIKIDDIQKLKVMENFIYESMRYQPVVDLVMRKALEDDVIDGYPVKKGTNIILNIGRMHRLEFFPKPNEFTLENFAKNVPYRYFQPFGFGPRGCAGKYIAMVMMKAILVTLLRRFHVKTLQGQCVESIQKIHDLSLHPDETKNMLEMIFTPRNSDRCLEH
# Sequence of Peroxisome proliferator-activated receptor gamma (Homo sapiens) (P37231 whole entry, looked up): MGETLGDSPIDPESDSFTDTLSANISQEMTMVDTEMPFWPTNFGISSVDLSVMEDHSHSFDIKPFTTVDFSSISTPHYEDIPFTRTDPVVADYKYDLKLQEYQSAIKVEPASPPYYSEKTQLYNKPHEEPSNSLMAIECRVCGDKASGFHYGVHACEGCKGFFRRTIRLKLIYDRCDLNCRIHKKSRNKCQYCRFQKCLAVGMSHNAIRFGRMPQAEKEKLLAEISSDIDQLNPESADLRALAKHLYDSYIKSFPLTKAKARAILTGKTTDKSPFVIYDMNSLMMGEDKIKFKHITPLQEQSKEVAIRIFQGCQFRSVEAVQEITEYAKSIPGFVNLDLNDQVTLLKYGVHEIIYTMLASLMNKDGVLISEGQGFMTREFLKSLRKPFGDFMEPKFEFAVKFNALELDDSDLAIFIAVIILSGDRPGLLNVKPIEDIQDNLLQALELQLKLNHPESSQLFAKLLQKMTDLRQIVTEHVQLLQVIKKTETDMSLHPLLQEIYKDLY
# Sequence of Aryl hydrocarbon receptor (Homo sapiens) (P35869 whole entry, looked up): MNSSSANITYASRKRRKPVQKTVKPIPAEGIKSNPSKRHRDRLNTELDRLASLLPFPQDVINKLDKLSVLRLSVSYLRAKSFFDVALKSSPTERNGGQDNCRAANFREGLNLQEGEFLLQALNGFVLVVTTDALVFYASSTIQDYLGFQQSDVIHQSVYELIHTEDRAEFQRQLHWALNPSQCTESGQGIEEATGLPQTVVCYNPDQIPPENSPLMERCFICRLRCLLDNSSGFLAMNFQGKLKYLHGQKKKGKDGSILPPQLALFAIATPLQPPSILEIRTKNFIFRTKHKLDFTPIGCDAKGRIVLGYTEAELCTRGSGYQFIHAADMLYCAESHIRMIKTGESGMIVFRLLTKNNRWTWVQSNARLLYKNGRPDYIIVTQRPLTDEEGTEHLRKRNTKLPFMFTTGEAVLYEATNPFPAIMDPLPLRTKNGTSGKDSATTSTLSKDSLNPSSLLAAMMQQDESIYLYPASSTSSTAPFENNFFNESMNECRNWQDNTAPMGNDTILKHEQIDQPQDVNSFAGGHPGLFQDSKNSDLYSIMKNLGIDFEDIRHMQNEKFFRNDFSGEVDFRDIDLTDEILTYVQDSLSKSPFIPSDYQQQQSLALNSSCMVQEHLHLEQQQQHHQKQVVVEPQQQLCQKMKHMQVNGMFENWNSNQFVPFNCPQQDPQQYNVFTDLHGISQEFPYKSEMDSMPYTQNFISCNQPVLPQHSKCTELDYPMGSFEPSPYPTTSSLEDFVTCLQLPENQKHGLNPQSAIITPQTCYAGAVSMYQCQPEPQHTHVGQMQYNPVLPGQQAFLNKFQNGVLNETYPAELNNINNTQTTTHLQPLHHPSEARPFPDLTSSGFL
# Sequence of Estrogen receptor (Homo sapiens) (P03372 whole entry, looked up): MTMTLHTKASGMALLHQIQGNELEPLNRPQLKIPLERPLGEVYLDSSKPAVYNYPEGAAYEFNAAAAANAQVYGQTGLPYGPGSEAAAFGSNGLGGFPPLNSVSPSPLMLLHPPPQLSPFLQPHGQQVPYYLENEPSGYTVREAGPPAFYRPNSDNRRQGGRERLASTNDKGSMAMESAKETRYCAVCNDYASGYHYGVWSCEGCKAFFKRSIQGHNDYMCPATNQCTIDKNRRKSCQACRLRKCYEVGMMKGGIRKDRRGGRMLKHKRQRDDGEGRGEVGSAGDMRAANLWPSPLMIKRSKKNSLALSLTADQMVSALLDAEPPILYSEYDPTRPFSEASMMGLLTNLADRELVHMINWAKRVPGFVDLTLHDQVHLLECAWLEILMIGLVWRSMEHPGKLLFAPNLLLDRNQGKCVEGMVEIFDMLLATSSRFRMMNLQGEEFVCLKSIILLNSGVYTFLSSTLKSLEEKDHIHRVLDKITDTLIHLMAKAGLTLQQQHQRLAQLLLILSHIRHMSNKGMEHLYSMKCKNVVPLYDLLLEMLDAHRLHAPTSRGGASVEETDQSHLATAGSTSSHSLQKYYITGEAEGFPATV
Compound,Potency [1],Potency [2],Potency [3],Potency [4],Potency [5],Potency [6],Potency [7],Potency [8],Potency (Aromatase (Homo sapiens)),Potency [9],Potency [10],Potency [11],Potency [12],PLD induction [12],Potency [13],Potency [14]
CCN(CC)CCOC(=O)c1ccc(N)cc1Cl,inactive,inactive,inactive,inactive,inactive,inactive,inactive,inactive,inactive,inactive,inactive,inactive,inactive,–,–,–
Cc1nnc(C(C)C)n1C1C[C@H]2CC[C@@H](C1)N2CC[C@H](NC(=O)C1CCC(F)(F)CC1)c1ccccc1 (stereo partly drawn),inactive,inactive,inactive,inactive,inactive,inactive,inactive,inactive,inactive,inactive,inactive,inactive,–,-2.27% [at 7.66 µM],–,–
NCCCC[C@H](NC(=O)[C@@H]1CCCN1C(=O)[C@@H]1CSSC[C@H](N)C(=O)N[C@@H](Cc2ccccc2)C(=O)N[C@@H](Cc2ccccc2)C(=O)N[C@@H](CCC(N)=O)C(=O)N[C@@H](CC(N)=O)C(=O)N1)C(=O)NCC(N)=O,inactive,inactive,inactive,inactive,inactive,inactive,inactive,inactive,inactive,inactive,inactive,inactive,inactive,–,inactive,–
COc1cc(C[C@@H]2NCCc3cc(O)c(O)cc32)cc(OC)c1OC,inactive,inactive,inactive,inactive,inactive,inactive,inactive,inactive,inactive,inactive,inactive,inactive,inactive,–,–,–
C[C@]12CCC(=O)C=C1CC[C@@H]1[C@@H]2[C@@H](O)C[C@@]2(C)[C@H]1CC[C@]2(O)C(=O)COP(=O)(O)O,inactive,inactive,inactive,–,inactive,–,29.8 µM (active),–,inactive,inactive,inactive,inactive,inactive,–,–,inactive
CNC[C@@H]1CC[C@@H](N)[C@@H](O[C@H]2[C@H](O)[C@@H](O[C@H]3OC[C@](C)(O)[C@H](NC)[C@H]3O)[C@H](N)C[C@@H]2N)O1,inactive,inactive,inactive,inactive,–,inactive,inactive,inactive,inactive,inactive,inactive,inactive,–,-1.48% [at 7.66 µM],inactive,–
C[C@@H]1C/C=C/C=C/C=C/C=C/[C@H](O[C@@H]2O[C@H](C)[C@@H](O)[C@H](N)[C@@H]2O)C[C@@H]2O[C@](O)(C[C@@H](O)C[C@H]3O[C@@H]3/C=C/C(=O)O1)C[C@H](O)[C@H]2C(=O)O,inactive,inactive,inactive,inactive,inactive,inactive,inactive,–,inactive,inactive,inactive,inactive,inactive,–,inactive,inactive
CCCCCCCCCCCCCCCCCC(=O)OCCO,inactive,inactive,inactive,inactive,–,inactive,9.44 µM (active),inactive,inactive,inactive,inactive,inactive,inactive,–,inactive,inactive
CCCC(=O)Nc1ncnc2c1ncn2[C@@H]1O[C@@H]2COP(=O)(O)O[C@H]2[C@H]1OC(=O)CCC,inactive,inactive,inactive,–,inactive,–,–,–,inactive,inactive,inactive,–,inactive,–,inactive,inactive
Cc1ccccc1CNc1ncnc2c1ncn2[C@@H]1O[C@H](CO)[C@@H](O)[C@H]1O,inactive,inactive,inactive,–,inactive,–,inactive,inactive,–,inactive,inactive,–,inactive,–,inactive,inactive
CCC(C)(C)OC(=O)N[C@@H](Cc1c[nH]c2ccccc12)C(=O)N[C@@H](CCSC)C(=O)N[C@@H](CC(=O)O)C(=O)N[C@@H](Cc1ccccc1)C(N)=O,inactive,inactive,inactive,inactive,inactive,inactive,inactive,inactive,inactive,inactive,inactive,inactive,inactive,–,inactive,–
CCCC(=O)N1CCCN(c2nc(N)c3cc(OC)c(OC)cc3n2)CC1,inactive,inactive,inactive,inactive,inactive,inactive,–,inactive,inactive,inactive,inactive,–,inactive,–,5.31 µM (active),inactive
